The source made the active and inactive calls. How the source made its calls: active means hit-call score of the fitted dose curve at least 0.9, where 1 is the maximum; inactive means score below 0.9.
Assay: ATG_TGFb_CIS: Attagene CIS-FACTORIAL HepG2 Assay for human Transforming Growth Factor (TGF) (AID 2282967)
Settings: HepG2 Attagene CIS TGFb reporter, mRNA transcription; actives raise or lower the signal
Experimental: ATG_CIS is a cell-based, multiplexed-readout assay that uses HepG2, a human liver cell line, with measurements taken at 24 hours after chemical dosing in a 24-well plate.ATG_TGFb_CIS is one of 52 assay component(s) measured or calculated from the ATG_CIS assay. It is designed to make measurements of mRNA induction, a form of inducible reporter, as detected with fluorescence intensity signals by Reverse transcription polymerase chain reaction (RT-PCR) and Capillary electrophoresis technology.Data from the assay component ATG_TGFb_CIS was analyzed into 1 assay endpoint. This assay endpoint, ATG_TGFb_CIS, was analyzed with bidirectional fitting relative to DMSO as the negative control and baseline of activity. Using a type of inducible reporter, measures of mRNA for gain or loss-of-signal activity can be used to understand the reporter gene at the transcription factor-level as they relate to the gene TGFB1. Furthermore, this assay endpoint can be referred to as a primary readout, because this assay has produced multiple assay endpoints where this one serves a reporter gene function. To generalize the intended target to other relatable targets, this assay endpoint is annotated to the growth factor intended target family, where the subfamily is transforming growth factor beta.
Human liver HepG2 cells are transiently transfected with multiple reporter transcription units (MRTUs) in 6-well plates using FuGene 6 reagent (Roche; 3 ml FuGene/1 mg DNA). The MRTU constructs are regulated by a cis-regulating element (promoter). […] A major difference between the CIS and TRANS system is that in CIS activities of endogenous TFs are measured, whereas the TRANS assay evaluates changes in activities of exogenous, chimeric NR-Gal4 proteins. […] At the end of 24 hour incubation, total RNA was isolated using TriZol reagent (Invitrogen). The isolated RNA is then reverse-transcribed using oligo(dT) primer and Mo-MLV reverse transcriptase (Invitrogen) with DNAse I (Ambion) treatment for 30 min. The one-tenth of the produced cDNA was amplified by PCR using Taq DNA polymerase (Invitrogen) and two reporter sequence-specific primers. The PCR products were fluorescently labeled by primer extension with 6-arboxyfluorescein (6-FAM) 5'-labeled reporter sequence-specific primer (2 min at 95 C, 20 s at 68 C and 10 min at 72 C) and these products were digested with 5U of HpaI (New England Biolabs) for 2h at 37 C. The fragments were purified using Qiaquick PCR columns (Qiagen), analyzed on an ABI 3130xL genetic analyzer (Applied Biosystems) with peak positions identified by using a set of X-rhodamine (ROX)-labeled MapMarker1000 molecular weight standards (BioVentures). The raw capillary electrophoresis data was processed using Attagraph software (Attagene).

Compound | outcome | AC50
CCC(C)(O)CCCC(C)C (stereo not given) | inactive | –
C=CCCCCCCCCO | inactive | –
CC=CC(=O)OCC(C)C | inactive | –
CCCC=C(C=O)CC | inactive | –
c1ccc2sc(SSN3CCOCC3)nc2c1 | inactive | –
Cc1cc(=O)[nH]c(=O)[nH]1 | inactive | –
C=CCOC(=O)c1ccc(C(=O)OCC=C)c(C(=O)OCC=C)c1 | inactive | –
CCN(CC)c1cccc(C)c1 | inactive | –
CN(C)c1ccc2nc3ccc(=[N+](C)C)cc-3sc2c1 | inactive | –
Cc1c(C(=O)c2c[nH]n(C)c2=O)ccc(S(C)(=O)=O)c1C1=NOCC1 | inactive | –
CCCCCCC=O | inactive | –
O=C(C=Cc1ccccc1)OCCc1ccccc1 | inactive | –
NC(=O)Nc1ccccc1 | inactive | –
CC/C=C\C/C=C\C/C=C\CCCCCCCC(=O)OC | – | 100 µM (active)
CC1CCC(C(C)(C)S)C(=O)C1 (stereo not given) | inactive | –
CCC(C)C(=O)OC (stereo not given) | inactive | –
CC(C)C(=O)OCCOc1ccccc1 | inactive | –
C=C(C)[C@@H]1CC=C(C)CC1 | inactive | –
C1CNCCN1 | inactive | –
CC(=O)OCCc1ccccc1 | inactive | –

Compound | outcome | AC50
CCCCCCOc1ccc(N)cc1 | inactive | –
CC(C)c1ccc(O)c(C(C)C)c1 | inactive | –
[Cl][Sc]([Cl])[Cl] | inactive | –
CC(C)=NNC(N)=S | inactive | –
Cc1ccc(C)c(OCCCC(C)(C)C(=O)O)c1 | inactive | –
CC(=O)CCC=C(C)C | inactive | –
O=C(OCc1ccccc1)c1ccc(O)cc1 | inactive | –
COc1ccc(C(=O)/C(Br)=C\C(=O)O)cc1 | inactive | –
C=CCNCC=C | inactive | –
Cc1noc(NS(=O)(=O)c2ccc(N)cc2)c1C | inactive | –
Cn1ccnc1 | inactive | –
Nc1ccc(O)c([N+](=O)[O-])c1 | inactive | –
C=CCCCCCCCCC=O | inactive | –
CC(=O)CC(=O)Nc1ccccc1C | inactive | –
O=C1CCCCC1C1CCCCC1 (stereo not given) | inactive | –
O=C1CCCN1C1CCCCC1 | inactive | –
N#Cc1ccc(C(c2ccc(C#N)cc2)n2cncn2)cc1 | inactive | –
O=C(Oc1ccccc1)c1ccccc1C(=O)Oc1ccccc1 | inactive | –
CC(C=O)c1ccccc1 (stereo not given) | inactive | –
[Cl][Eu]([Cl])[Cl] | inactive | –
